Assay results as given in PubChem BioAssay AID2551 (National Center for Advancing Translational Sciences (NCATS), 2010).
Among all 310,000 compounds or so, about 17,000 (5.5%) were called active. Not shown: some 11% with an inconclusive outcome. Calls follow the shape of the dose curve; as a rule, active = well fitted inhibition curve with a large enough effect; inconclusive = small, poorly fitted or top-dose-only effect, or effect the other way; inactive = no such curve, though single readings can be large or run the other way. Many of the other results were omitted from the sample, so actives are more common in it than they were.

Target: Nuclear receptor ROR-gamma (Mus musculus) (UniProt P51450)
Sequence (P51450 whole entry, looked up): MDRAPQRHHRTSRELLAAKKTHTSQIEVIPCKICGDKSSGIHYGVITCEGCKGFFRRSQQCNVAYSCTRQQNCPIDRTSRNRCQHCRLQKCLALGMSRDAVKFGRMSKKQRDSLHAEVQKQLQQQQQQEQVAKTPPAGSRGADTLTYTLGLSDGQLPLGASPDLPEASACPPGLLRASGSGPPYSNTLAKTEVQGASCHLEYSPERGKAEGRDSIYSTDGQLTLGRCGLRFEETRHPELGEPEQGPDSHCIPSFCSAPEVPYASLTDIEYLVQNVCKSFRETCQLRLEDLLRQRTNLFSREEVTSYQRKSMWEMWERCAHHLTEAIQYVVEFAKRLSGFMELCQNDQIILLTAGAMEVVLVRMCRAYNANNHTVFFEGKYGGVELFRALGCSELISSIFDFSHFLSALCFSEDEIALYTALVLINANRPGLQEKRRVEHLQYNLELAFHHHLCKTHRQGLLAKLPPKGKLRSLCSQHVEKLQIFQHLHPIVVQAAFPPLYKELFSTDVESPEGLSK
Assay: qHTS for inhibitors of ROR gamma transcriptional activity; also: nearly all actives have a fitted effect of over 60% in size
Details: Drosophila S2 Gal4-RORgamma UAS-luciferase reporter, 20 h; series mostly up to 53.6 µM; activity change, negative = inhibition: at the top concentration
Outline: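 Drosophila S2 cells stably expressing Gal4-DBD/mouse RORγ fusion under metallothionein promoter plus UAS-luciferase; compound 1 h, then 700 uM CuSO4 induction for 20 h at ambient temperature; inhibition read as reduced luminescence.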
% is scaled to controls: 0 for no effect and ±100 for the full control effect; potency is read from the fitted curve at half-maximal effect.

Activity change, negative = inhibition, inactive:
Cc1ccc(CNC(=O)c2c(-c3ccccc3)noc2C)cc1 -8.86%
Cc1nc2ccc(S(=O)(=O)N(C)CC(=O)NC(C)c3ccccc3)cc2s1 (configuration not stated) 6.35%
Cc1cc(Cl)c2oc(C(=O)N(C)C(C)c3ccccn3)c(C)c2c1 (configuration not stated) 12.6%
NC(=O)CSc1c[nH]c2ccccc12 -36.6%
CCOc1ncccc1C(=O)OCc1cn2cc(Cl)ccc2n1 21.2%
COc1ccc(N2CCC(N3CCN(C)C(CCO)C3)CC2)cc1 (configuration not stated) -13.7%
CCn1c(SCC(=O)NCC2CCCO2)nc2cc(S(=O)(=O)N3CCCCC3)ccc21 (configuration not stated) 29.2%
Cc1cccc(OCc2ccc(C(=O)Nc3ccc(F)cc3)cc2)c1 27.9%
COc1ccc(C(C(=O)NC(C)(C)C)N(Cc2ccc(F)cc2)C(=O)CCC(=O)Nc2cc(C)on2)cc1 (configuration not stated) 21.9%
S=C(Nc1ccc(Br)cc1Cl)N1CCC2(CC1)OCCO2 -25.8%
COc1ccc(N2C(=O)C3CCCN3C2c2cccc(OC)c2)cc1 (configuration not stated) 3.84%
COc1ccccc1NC(=O)CSc1nc2sc3c(c2c(=O)n1-c1ccccc1)CCN(C)C3 20.1%
CC(=O)Nc1cccc(/C(C)=N/NC(=O)c2ccccc2Cl)c1 32.2%
COc1ccc(-c2nc(N)ncc2-c2ccc(Cl)cc2)c(O)c1 12.3%
O=c1ccc2cc(S(=O)(=O)NCCCc3ccccc3)ccc2[nH]1 -6.85%
O=C(Nc1ccc(O)cc1)c1ccc(NC(=O)c2ccco2)cc1 7.16%
COc1cc(C(=S)NCc2ccccc2)cc(Br)c1O 15.3%
CCOC(=O)C/C(C)=N\Nc1ccc([N+](=O)[O-])cc1[N+](=O)[O-] 9.42%
COc1cccc(NC(=O)N2CCC(NC(=O)C(Cc3cccc(C)c3)NC(C)=O)CC2)c1 (configuration not stated) -5.25%
Cc1cccc(NS(=O)(=O)c2cc(Cl)ccc2Cl)n1 -5.36%
COc1ccc(C2CC(c3ccc([N+](=O)[O-])cc3)=NN2C(C)=O)cc1 (configuration not stated) 21.7%
O=C(NC1CC1)c1cccc(Br)c1 -3.23%
CN(C)CCCN(C(=O)COc1ccccc1)c1nc2c(Cl)cccc2s1 -9.36%
CCOC(=O)c1ccc(NC2Nc3cc(C)nn3S2)cc1 (configuration not stated) 21.8%
c1ccc(NCc2cccc3ccccc23)nc1 15.3%
CCn1ccnc1CNC(=O)CC1C(=O)NCCN1CCCc1ccccc1 (configuration not stated) -26.2%
COc1ccc(/C=N/Nc2nc(-c3ccc(C)cc3)c(C#N)c(=O)[nH]2)cc1 20.4% [at 1.91 µM]
Cc1nnc(SCC(=O)N/N=C/c2cn(-c3ccccc3)nc2-c2ccc(F)cc2)n1-c1ccccc1 -1.76%
CC(=O)Nc1ccc(S(=O)(=O)Oc2ccc(/C=N/N=C3/NC(=O)C(CC(=O)O)S3)cc2)cc1 (configuration not stated) -0.673%
CCOc1ccc(OCc2ccc(C(=O)N(C)c3ccccc3)o2)cc1 41.7%
CCCCNC(=O)C1(O)c2ccccc2NC(=O)N1c1ccc(Cl)cc1 (configuration not stated) 0.468%
COC(=O)c1ccccc1NC(=O)c1ccccc1NS(C)(=O)=O -3.76%
Cc1ccc(OC(=O)c2cncc(Br)c2)c(C)c1 -23% [at 1.91 µM]
CC(C)Oc1ccc(CCc2nnc(SCC(=O)O)n2-c2ccccc2)cc1 1.09%
Cc1ccc(S(=O)(=O)CC(=O)Nc2nnc(C)s2)cc1 6.36%
Cc1cccc(C)c1NC(=O)CSc1nnc(-c2ccccc2)n1Cc1ccc2c(c1)OCO2 2.3%
Cc1ccc(NC(=O)CSc2nn3c(=O)c(C)nnc3s2)cc1Cl -10.1%
O=C(/C=C/c1ccccc1)Nc1nnc(SCC(=O)c2ccc3ccccc3c2)s1 -1.4%
Cc1c2cnn(CC(=O)NCCCN3CC(C)CC(C)C3)c(=O)c2c(C)n1Cc1ccc(Cl)cc1 (configuration not stated) -33.5%
CCCCNC(=O)C1CCC(=O)N1CCc1ccccc1 (configuration not stated) -0.936%
COc1cccc(N2CCN(c3ccc4nnc(CCC(=O)N5CCN(C)CC5)n4n3)CC2)c1 -7.9%
CCCOc1ccc(N/C=C/C(=O)C(C)(C)C)cc1 44.4%
C=CCSc1nnc(N2C(=O)C(O)=C(C(=O)c3ccco3)C2c2ccc(F)cc2)s1 (configuration not stated) 0.341%
O=C(CN1CCN(c2ccc(Cl)cc2)CC1)c1ccccc1 0.492%
COc1cccc(/C=C2\C=C(c3ccc(C)cc3)OC2=O)c1OC(C)=O -1.83%
CCOc1ccc(NC(=O)c2ccc(NC(=O)C3CCCO3)cc2)cc1 (configuration not stated) -12.3%
Cc1ccc(S(=O)(=O)CC(=O)NC(C)c2ccccc2)cc1 (configuration not stated) 21%
O=S(=O)(NC1CC1)c1ccc(Cl)cc1 30.8% [at 1.91 µM]
O=C(O)c1ccc(/C=N/Nc2nc(N3CCCCC3)nc(N3CCCCC3)n2)cc1 -42.2%
CCc1ccc(N(CC(=O)Nc2sc3c(c2C(=O)OC)CCCC3)S(C)(=O)=O)cc1 67.7%
Nc1ccccc1N -35.5%

Potency, inactive:
Cc1ccc(OCC(=O)c2cc(C)n(Cc3ccco3)c2C)c([N+](=O)[O-])n1

Potency, active:
C=CS(=O)c1sc(Cl)c(N2CCOCC2)c1[N+](=O)[O-] (configuration not stated) 4.47 µM
c1ccc(-c2cn3c(n2)CCc2ccc4cccnc4c2-3)cc1 3.55 µM
Cc1cccc(NC(=S)NCCc2ccc(F)cc2)c1C 2 µM
COc1ccc(-n2c(-c3ccc(OC)c(OC)c3)n[nH]c2=S)cc1 11.2 µM
Cc1cc(C)nc(S/C=C/C(=O)c2ccccc2)n1 6.31 µM
O=C(N/N=C/c1sc(N2CCCCC2)nc1-c1cccs1)c1cccnc1 7.94 µM
O=C(Nc1nnc(-c2ccc(Cl)cc2)o1)c1ccccc1Br 2.51 µM
CCN1/C(=C/C(=S)Nc2ccccc2)Sc2ccccc21 3.16 µM
O=C(C/C(=N\NC(=O)c1ccccc1Br)C(F)(F)F)c1cccs1 14.1 µM
C=CCn1c(-c2ccccc2OCC)n[nH]c1=S 10 µM
Cc1ccc2sc(NNC(=O)c3ccc4c(c3)OCCO4)nc2c1C 7.94 µM
CN(C)/N=C/c1cc(Cl)cc([N+](=O)[O-])c1O 11.2 µM
CCCCc1ccc(NC(=S)N2CCCC(CO)C2)cc1 (configuration not stated) 15.8 µM
COCCN(C(=S)Nc1cccc(Cl)c1C)C(C)c1ccco1 (configuration not stated) 7.94 µM
C=CCn1c2ccccc2c2nnc(SCc3[nH]c(=O)[nH]c3C(=O)CCCCC(=O)OCC)nc21 12.6 µM
